Laboratory results from PubChem BioAssay (NCI).
Compounds without any hit were thinned out: in the full panel of roughly 83,000, 20% have a hit.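 Single-concentration screen, 48 h exposure, 96-well plates. Endpoint: percent growth. Below 10 = active.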 Unmarked numbers belong to inactive results. The source made the active and inactive calls.

System: HL-60(TB) leukemia
Assay: NCI-60 one-dose screen, 48 h (100 = growth as untreated, 0 = no growth, -100 = all killed)
Conditions: 10 µM unless noted

Compound	growth
CC1(C)CC2(C)OC2C2(C1)N=NC(=Nc1ccccc1)O2 (stereo not given)	85.2%
Cc1n(Cc2ccc3ccccc3c2)c2ccccc2[n+]1Cc1ccc2ccccc2c1	-60.3% (active)
C#C[C@@]1(O)[C@@H](CO)O[C@@H](n2cc(I)c3c(N)ncnc32)[C@@H]1O	-56.6% (active)
Cc1ccc(Nc2nnc(-c3ccc(Cl)cc3)o2)c(C)c1	84.2%
COc1ccc2nc3ccccc3c(NCc3ccc(F)cc3)c2c1	-34.6% (active)
CCOC(=O)C1=C(C(F)(F)F)NC(=O)NC1CN1C(=O)c2ccccc2C1=O (stereo not given)	46.2%
COC(=O)C(Cc1ccccc1)n1cc(COc2nc(Cl)nc(Nc3ccc(Cl)cc3)n2)nn1 (stereo not given)	72.2%
Cc1ccc(C(=O)N(CCCN)[C@@H](c2nc3cc(Cl)ccc3c(=O)n2Cc2ccccc2)C(C)C)cc1	-58.3% (active)
COc1ccc(-c2cc(C(=O)N3N=C(c4ccc(N)cc4)CC3c3ccc(Cl)cc3)c3cc(OC)ccc3n2)cc1 (stereo not given)	4.62% (active)
O=C1OCC/C1=C\OCCCO/C=C1\CCOC1=O	104%
COc1ccc(C(=O)c2cc(C)c(OC)c(C)c2)cc1OC(=O)CCl	-43.6% (active)
Clc1nc(Cl)c2c3c(sc2n1)CCCC3	-14.2% (active)
COc1ccc(C(=O)C2C(C#N)C(C#N)C3C=Cc4ccccc4N32)cc1 (stereo not given)	-7.91% (active)
Cn1c(N)c(N=Cc2ccccc2)c(=O)n(C)c1=O	86.1%
COc1cc(-c2ccc(-c3ccc(C(=N)N)nc3)s2)cc(OC)c1OC	-40.6% (active)
